Source: PubChem BioAssay
This is a sample that favours compounds with a hit; in the whole collection about 2.3% have one here.
CHO-K1 Ca ag = nonselective activator or artifact in parental CHO-K1 cells; Fluo-8 calcium fluorescence; scaled to maximal ATP response, vehicle zero; activation, % at 3 µM; 0.48% of 360,000 active; AID 602248; in the data active means activation above about 15%;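 further: untransfected CHO-K1 host cells lacking M1 receptor as counterscreen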
M1 PAM parental = nonselective activator or artifact in parental CHO-K1 calcium assay; ATP EC20, Fluo-8 calcium fluorescence; 0% at ATP EC20, 100% at ATP max; activation, % at 3 µM; 0.02% of 360,000 active; AID 602247;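 active means activation above the run cutoff, the mean activation of all test compounds plus 3 SD, cut at about 40% in these data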;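 further: peak over basal fluorescence ratio in a 140 s read after ATP addition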
CHO-K1 Ca antag = counter-screen for M1 antagonists: effect in parental CHO-K1 cells. ATP-induced calcium, Fluo-8 fluorescence. inhibition, % at 3 µM. 0.6% of 360,000 active. AID 602250;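 active means inhibition above a per-plate cutoff, the plate's mean sample inhibition plus 3 SD, cut at about 24% in these data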
M1 antag = blocks human M1 muscarinic receptor. 1.3% of 360,000 active. CHO-K1 hM1, Fluo-8 calcium fluorescence, ACh EC80 antagonist. P11229. inhibition, % at 3 µM;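 active means percent inhibition above its own plate's cutoff, namely the mean of that plate's compound wells plus 3 SD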;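 further: peak over basal fluorescence ratio during 140 s after agonist addition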
Target sequence (P11229 whole entry, looked up): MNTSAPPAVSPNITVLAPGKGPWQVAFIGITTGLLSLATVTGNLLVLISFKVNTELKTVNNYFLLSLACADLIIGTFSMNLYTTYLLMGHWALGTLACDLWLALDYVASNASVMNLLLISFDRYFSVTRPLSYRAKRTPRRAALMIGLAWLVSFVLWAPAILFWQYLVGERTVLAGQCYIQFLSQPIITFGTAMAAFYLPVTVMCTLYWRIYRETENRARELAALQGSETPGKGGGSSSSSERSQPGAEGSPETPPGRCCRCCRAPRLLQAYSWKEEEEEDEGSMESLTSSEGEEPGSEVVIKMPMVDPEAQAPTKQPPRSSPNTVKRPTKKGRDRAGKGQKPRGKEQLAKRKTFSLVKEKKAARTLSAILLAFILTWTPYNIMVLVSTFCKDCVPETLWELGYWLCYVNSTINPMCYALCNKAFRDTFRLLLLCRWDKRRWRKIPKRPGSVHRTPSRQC
CHRM1 agonist = agonists of human M1 muscarinic receptor | P11229 | 0.33% of 360,000 active | activation, % at 3 µM | CHO-K1 hM1, Fluo-8 calcium fluorescence, agonist mode; 0% DMSO, 100% acetylcholine EC100;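 active means activation above the run's mean compound activation plus 3 SD, cut at about 16% in these data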;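 further: peak over basal fluorescence ratio within a 140 s kinetic read after compound addition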
M1 PAM = potentiates human M1 receptor response to acetylcholine | P11229 | CHO-K1 hM1, Fluo-8 calcium fluorescence, ACh EC20; 0% = ACh EC20, 100% = maximal ACh | activation, % at 3 µM | 0.088% of 360,000 active | AID 588819; in the data active means activation above about 19%, passing the limit was not always enough
A number is an active result; n = inactive.

SMILES	CHO-K1 Ca ag	M1 PAM parental	CHO-K1 Ca antag	M1 antag	CHRM1 agonist	M1 PAM
CNC(=O)Nc1cccc(-c2ccnc(C)n2)c1	20	n	n	n	n	n
O=C(c1ccc(OC2CCN(CCc3ccccc3)CC2)cc1)N1CCC(CO)CC1	n	n	n	n	n	n
O=C(CN1CCCCC1)N1c2ccccc2CCc2ccccc21	n	n	n	93.4	n	n
CCOC(=O)c1[nH]c2ccc(C)cc2c1N	n	n	n	n	n	n
COC(=O)c1cc(NC(=O)Cn2c(=O)oc3ccccc32)cc(C(=O)OC)c1	n	n	n	n	n	n
CN1CCC(OC(=O)c2ccc(Cl)cc2Cl)CC1	n	n	n	n	n	n
C[C@H](CO)N1C[C@H](C)[C@@H](CN(C)C(=O)Nc2ccc3c(c2)OCO3)Oc2c(NC(=O)Nc3ccc4c(c3)OCO4)cccc2C1=O	n	n	n	36	n	n
NC(=O)c1nsc(C(=O)N(c2ccccc2F)C(C(=O)NCc2ccc(F)cc2)c2ccc(O)cc2)c1N (stereo unspecified)	n	n	n	37	n	n
CC(C)NC1CCC(Nc2ccnc3cc(Cl)ccc23)CC1 (stereo unspecified)	n	n	n	n	n	n
CCCCN(C(=O)CSc1nnnn1C)C1CCS(=O)(=O)C1 (stereo unspecified)	n	n	n	n	n	n
CC(CNC(=O)c1cc(COc2ccc3ncccc3c2)on1)c1ccccc1 (stereo unspecified)	17	n	n	43	n	n
CC(=O)NC1C(=O)N=C(SC(C)C(=O)Nc2cccc(Cl)c2)NC1=O (stereo unspecified)	15	n	n	n	n	n
COc1ccc(CN2CCOCC2)cc1	n	n	n	n	n	n
Cc1ccc(Sc2c([N+](=O)[O-])c(C)nn2C)cc1	n	n	n	88	n	n
COc1ccc(OC)c(NC(=O)CSc2ccc3nnc(-c4cccnc4)n3n2)c1	n	n	n	n	n	n
Cc1cn([C@H]2C[C@H](O)[C@@H](CNC(=O)[C@H](N)C3CC3)O2)c(=O)[nH]c1=O	n	n	n	n	n	n
O=C(Nc1ccncc1)c1ccc(Cl)c(S(=O)(=O)N2CCCCC2)c1	n	n	n	n	n	n
CCCCC1=NN2CCS(=O)(=O)N=C2S1	n	n	n	n	n	n
O=C(O)/C=C/C(=O)N(CC1CCCO1)C1CC(=O)N(c2c(Cl)cccc2Cl)C1=O (stereo unspecified)	17	n	n	n	n	n
CCOc1ccc(N(CC(=O)Nc2ccccc2C(=O)N2CCOCC2)S(=O)(=O)c2ccc(F)cc2)cc1	n	n	n	n	n	n
O=C(Nc1ccc(Cl)cc1)c1ccc(OCC2CCCO2)cc1 (stereo unspecified)	26	n	n	n	n	n
CCOc1ccc(S(=O)(=O)NC(C)(C)C)cc1-c1nc2c(C(C)(C)C)nn(C)c2c(=O)[nH]1	n	n	n	n	n	n
COc1ccccc1NC(=O)CS(=O)(=O)c1cn(CC(=O)N2CCCC2)c2ccccc12	n	n	n	n	n	n
CCc1nc2c(OCC3COc4ccccc4O3)cccn2c1N(C)C(=O)c1cccs1 (stereo unspecified)	n	n	31	n	n	n
Cc1ccc(C)n1-n1c(C)nc2sc3c(c2c1=O)CCCCC3	n	n	n	28	n	n
SMILES	CHO-K1 Ca ag	M1 PAM parental	CHO-K1 Ca antag	M1 antag	CHRM1 agonist	M1 PAM
CCOC(=O)c1cnc2ccc(OCC)cc2c1N1CCN(C)CC1	n	n	n	n	n	n
CCOC(=O)N1CCC(NCCNC(=O)c2ccc(F)c(F)c2)CC1	n	n	n	74	64	n
CC(C)(C)OC(=O)C[C@H]1C/C=C\C[C@H](CC(=O)N[C@H](CO)Cc2ccccc2)C(=O)N2CCC[C@H]2COC1=O	n	n	n	n	n	n
COC(=O)c1ccc(OC(=O)c2ccc(OC)c(OC)c2)c(OC)c1	n	n	n	n	n	n
Cn1cc(NC(=O)Nc2ccc(C(F)(F)F)cc2)c(C(F)(F)F)n1	n	n	n	n	n	n
COc1ccccc1COCC(O)CNCCc1ccc(C(F)(F)F)cc1 (stereo unspecified)	16.0	n	n	n	n	n
